This excerpt belongs to a sample that is enriched for hits.
Pf Dd2 inh: blocks in vitro growth of P. falciparum Dd2; AID 1347417; Potency, µM (series often up to 28.9 µM), for inactives: at the highest dose activity, negative = inhibition, usual class: inhibitors; 120,000 compounds, 4.3% hits; P. falciparum Dd2 growth, SYBR Green, 72 h; active = well fitted inhibition curve with a large enough effect;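 note: plate controls were DMSO vehicle for no effect and reference drug for full effect; nearly all actives have a fitted effect of over 65% in size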
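Infected erythrocytes (Dd2, 0.3% parasitemia, 2.5% hematocrit final) are added to compound in RPMI-1640/Albumax II medium, grown 72 h at 37C in low oxygen, then lysed with saponin/Triton-X containing SYBR Green and read by fluorescence.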
An asterisk follows results filed as active; [ ] = remark or other dose. Potency is the fitted concentration of half-maximal effect.

For CCN(CC)c1cc(CCC(=O)NCCc2cccnc2)ccn1 the results were Pf Dd2 inh -28%.
For CN1C(=O)CCC2(CNC(=O)c3cccnc3)CCC=C12 (stereo not drawn) the results were Pf Dd2 inh -8%.
For COC(=O)c1ccc(Cn2cnc3nc4c(cc3c2=O)CCCC4)cc1 the results were Pf Dd2 inh 56%.
For COc1ccc(C(=O)NC[C@@H]2C=C(C)[C@H](CC(=O)N3CCN(C(C)=O)CC3)C[C@H]2C(C)C)cc1 the results were Pf Dd2 inh -17%.
For O=C(CCn1cncn1)N1CCC2(CC1)[C@H](O)C[C@@H]2OCCO the results were Pf Dd2 inh -6%.
Screening C=Cc1ccc(Cn2c(C(=O)O)c(CNCc3ccccc3)c3ccc(C)cc32)cc1 returned Pf Dd2 inh 7.9µM*.
`COc1cccc(NC(=O)C2CCN(c3nnc(-n4c(C)ccc4C)s3)CC2)c1` gave Pf Dd2 inh -12%.
Cc1ccc(Cl)cc1-n1ncc2c(N3CCCCCC3)ncnc21 was read as Pf Dd2 inh 17%.
CC(C)(C)c1cccc(CN2CCC3(CCNCC3)C2)c1O was read as Pf Dd2 inh 10µM*.
Screening COC[C@@H]1CCCN1Cc1cc2ccc(C)cc2nc1-c1ccc(OC)cc1 returned Pf Dd2 inh 14µM*.
For Cc1ccc(NC(=O)c2cc(-c3ccc[nH]3)n[nH]2)cc1F the results were Pf Dd2 inh -5%.
For COc1cccc(C(=O)N2CCn3c(nnc3C3CC3)C2)c1 the results were Pf Dd2 inh 7%[44.1 µM].
`FC(F)(F)c1cccc(N2CCN(Cc3nnc(-c4ccccc4)o3)CC2)c1` gave Pf Dd2 inh 16%.
Screening Cn1c(CNC(=O)C2Cn3cccc3C(=O)N2Cc2ccccc2)nc2ccccc21 (stereo not drawn) returned Pf Dd2 inh -24%.
Screening COCc1cc(CC2(NCc3ccccc3Cl)COC2)no1 returned Pf Dd2 inh -19%[44.1 µM].
`COc1ccc(-c2nc3c(c(-c4ccccc4)n2)CN(C(C)=O)CC3)cc1` gave Pf Dd2 inh inactive.
COc1cc(CNCc2c(C(=O)O)c(C)n(Cc3cccc(Cl)c3)c2C)cc(OC)c1OC was read as Pf Dd2 inh 0%.
For CN(C)Cc1ccc(-c2cc(-c3cn[nH]c3)c3cncn3c2)cc1 the results were Pf Dd2 inh 11%[44.1 µM].
For CC(C)(C)OC(=O)N1CCC(c2c(C(=O)N3CCC(c4ccccc4)C3)cnn2-c2ccc(Cl)cc2)CC1 (stereo not drawn) the results were Pf Dd2 inh 4.5µM*.
`Cc1ccc(NS(=O)(=O)c2ccc(NC(=O)N3CCCC3)cc2)cc1C` gave Pf Dd2 inh inactive.
Screening Cc1ccccc1Nc1nnc(-c2ccc(C)c(S(=O)(=O)N3CCOCC3)c2)c2ccccc12 returned Pf Dd2 inh 31%.
COc1ccc(C(=O)N2CCC3(CC(C(C)C)=NO3)C2)cc1 (stereo not drawn) was read as Pf Dd2 inh 42%.
For Cc1ccc(-c2cnc([C@@H]3COCCN3Cc3ccccc3F)[nH]2)cc1 the results were Pf Dd2 inh inactive.
Screening COCC(=O)N[C@H]1C[C@@H](c2nc(-c3ccncc3)no2)N(C)C1 returned Pf Dd2 inh -17%[44.1 µM].
Screening Cc1nc2ccccc2n1CC(O)COc1ccc(C(=O)O)cc1 (stereo not drawn) returned Pf Dd2 inh 17%.
Screening CN1CCC(N2CC[C@@H](CO)N(C)c3cccnc3C2)CC1 returned Pf Dd2 inh 14%[44.1 µM].
For Cc1ccccc1Cn1c(=O)n(CC2CCC(C(=O)N3CCC(C)CC3)CC2)c(=O)c2sccc21 (stereo not drawn) the results were Pf Dd2 inh 11µM*.
CN1C[C@@H](NC(=O)Nc2ccc(F)cc2)C[C@H]1c1nc(-c2ccccn2)no1 was read as Pf Dd2 inh -14%[44.1 µM].
Cc1cnc(C2CC2)n1CC1CCN(C(=O)C2CC2)CC1 was read as Pf Dd2 inh 1%.
COc1ccc(C2c3c(-c4ccc(F)cc4)n[nH]c3C(=O)N2c2ccccc2)cc1OC (stereo not drawn) was read as Pf Dd2 inh -4%.
Screening CCCc1noc(-c2cccn3c(CNC(=O)CC4CCCCC4)nnc23)n1 returned Pf Dd2 inh -24%.
CN1CCN(c2nc3c(c(=O)[nH]2)CCN(Cc2ccc(Br)o2)CC3)CC1 was read as Pf Dd2 inh 79%[5.79 µM].
O=C(Nc1ccc(F)cc1)C1CCCN(c2nc3ncccc3o2)C1 (stereo not drawn) was read as Pf Dd2 inh inactive.
For Cc1ccc(CN2COc3ccc4c(C)cc(=O)oc4c3C2)cc1 the results were Pf Dd2 inh 4µM*.
Screening O=C(c1n[nH]c(=O)c2ccccc12)N1CCC(Cc2noc(C3CCOCC3)n2)C1 (stereo not drawn) returned Pf Dd2 inh 6%.
COCCN1C(=O)c2ccccc2C(C(=O)NCc2ccc(F)cc2)C12CCCC2 (stereo not drawn) was read as Pf Dd2 inh -19%.
Screening COc1cccc(C(=O)Nc2c(C(=O)Nc3ccc(F)cc3)oc3ccccc23)c1OC returned Pf Dd2 inh -21%.
For Cc1ccc2ncc(C(=O)Nc3cccc(C(F)(F)F)c3)c(=O)n2c1 the results were Pf Dd2 inh 23%.
For Cc1cccc(CC(=O)N2C[C@@H](Oc3ccccc3)C[C@@H]2C(=O)N2CCOCC2)c1 the results were Pf Dd2 inh -6%.
Screening COc1cc(OC)cc(-c2cc3nc(C)c(CCC(=O)NCc4ccccc4)c(C)n3n2)c1 returned Pf Dd2 inh -12%.
`O=C(CCC1CCN(C(=O)c2ccccc2F)CC1)Nc1ccccc1` gave Pf Dd2 inh -1%.
Screening COc1cc2c(cc1OC)C(COc1ccc3c(C)cc(=O)oc3c1)N(C(=O)c1cccc(OC)c1OC)CC2 (stereo not drawn) returned Pf Dd2 inh 8.9µM*.
`CC1(C(=O)NCc2cccnc2)CCCc2cnc(Nc3ccccc3F)nc21` (stereo not drawn) gave Pf Dd2 inh -11%[44.1 µM].
For COc1ccc(-c2nc3c(c(SCC(=O)N(C)c4ccccc4)n2)Cc2cc(C)ccc2O3)cc1 the results were Pf Dd2 inh 9%.
Screening CCOc1ccc(-c2cc3nc(C4CCN(C(=O)OC(C)(C)C)CC4)c(C(=O)Nc4c(C)cccc4C)cn3n2)cc1 returned Pf Dd2 inh 2.5µM*.
For O=C(NCc1cccc(Cl)c1)c1cc2ccc3cccnc3c2[nH]1 the results were Pf Dd2 inh 13µM*.
Screening COc1ccc(N2CCN(Cc3nnc(-c4ccc5c(c4)OCO5)o3)CC2)cc1 returned Pf Dd2 inh 29%.
Cc1ccc(NC(=O)C(=O)NCC(c2cccnc2)N2CCOCC2)cc1Cl (stereo not drawn) was read as Pf Dd2 inh -12%.
For c1ccc(CN2Cc3[nH]cnc3C[C@H]2c2nc(-c3ccncc3)no2)cc1 the results were Pf Dd2 inh 10µM*.
Screening Cc1ccc(S(=O)(=O)NCC2CCC(C(=O)NCc3ccc(F)cc3)CC2)cc1 (stereo not drawn) returned Pf Dd2 inh 78%.

Assay outcomes (PubChem)
